A word on the inhibition: it is the relative decrease from the control value, in per cent.

Among all 200,000 compounds or so, about 360 (0.18%) were called active. No stated cut-off is given here; in the data, active means inhibition above about 25%; inactive means the rest. This excerpt belongs to a sample that is enriched for actives.

Sequence of Toll-like receptor 4 (Homo sapiens) + Myeloid differentiation primary response protein MyD88 (Homo sapiens) (O00206 whole entry, looked up): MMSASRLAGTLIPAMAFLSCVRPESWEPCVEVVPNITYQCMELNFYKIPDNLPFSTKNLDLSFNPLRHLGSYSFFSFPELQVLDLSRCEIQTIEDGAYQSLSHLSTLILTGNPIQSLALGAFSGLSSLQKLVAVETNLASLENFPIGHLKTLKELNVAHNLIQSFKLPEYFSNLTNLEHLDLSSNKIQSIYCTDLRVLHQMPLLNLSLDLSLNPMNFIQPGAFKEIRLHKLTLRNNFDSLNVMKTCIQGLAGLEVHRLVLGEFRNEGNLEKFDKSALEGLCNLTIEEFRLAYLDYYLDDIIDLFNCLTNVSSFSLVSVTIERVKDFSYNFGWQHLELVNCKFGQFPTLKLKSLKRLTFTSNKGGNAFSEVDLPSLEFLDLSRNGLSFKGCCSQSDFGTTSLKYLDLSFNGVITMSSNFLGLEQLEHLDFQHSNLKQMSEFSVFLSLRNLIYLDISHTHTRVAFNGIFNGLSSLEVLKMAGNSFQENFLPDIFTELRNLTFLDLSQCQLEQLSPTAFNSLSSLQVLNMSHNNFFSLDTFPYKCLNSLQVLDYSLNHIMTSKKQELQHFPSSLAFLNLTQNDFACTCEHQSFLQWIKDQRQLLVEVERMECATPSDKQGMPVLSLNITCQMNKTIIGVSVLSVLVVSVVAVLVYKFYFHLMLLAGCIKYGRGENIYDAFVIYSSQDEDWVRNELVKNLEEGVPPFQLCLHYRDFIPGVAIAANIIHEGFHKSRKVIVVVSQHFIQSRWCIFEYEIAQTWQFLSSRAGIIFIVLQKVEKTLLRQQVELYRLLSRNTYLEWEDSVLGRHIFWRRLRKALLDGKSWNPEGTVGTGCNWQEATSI
Sequence of Toll-like receptor 4 (Homo sapiens) + Myeloid differentiation primary response protein MyD88 (Homo sapiens) (Q99836 whole entry, looked up): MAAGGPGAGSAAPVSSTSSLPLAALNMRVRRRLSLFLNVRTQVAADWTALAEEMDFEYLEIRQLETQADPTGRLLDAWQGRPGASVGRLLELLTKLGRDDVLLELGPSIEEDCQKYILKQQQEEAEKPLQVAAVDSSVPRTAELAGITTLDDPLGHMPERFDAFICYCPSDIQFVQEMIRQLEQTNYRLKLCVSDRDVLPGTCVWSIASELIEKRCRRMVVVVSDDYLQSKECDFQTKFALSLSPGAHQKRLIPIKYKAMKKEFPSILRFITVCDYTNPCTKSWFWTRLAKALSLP

The experiment addresses Toll-like receptor 4 (Homo sapiens) + Myeloid differentiation primary response protein MyD88 (Homo sapiens) (UniProt O00206+Q99836). The experiment can be described thus: disruptors of TLR4 binding to MyD88 – cell-based, HeLa CL3-4, BLA complementation, FRET ratio, primary screen (AID 861).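 Further: 0% = vehicle and 100% = reference inhibitor.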 To be noted: HeLa CL3-4 TLR4/MyD88 BLA complementation, at 8.4 µM, stronger effect = higher value.
In the case of `O=C(Nc1nnc(-c2ccco2)o1)c1ccc(S(=O)(=O)N2CCOCC2)cc1`, the inhibition is 9.33% (inactive).

With `CCCCCCCCn1c2c(c(=N)c3c1CCC3)CCCC2`, the inhibition was 28.8% (active).

`COc1ccc(-c2oc3ncn(Cc4ccco4)c(=N)c3c2-c2ccc(OC)cc2)cc1`: the inhibition was -4.97% (inactive).

As for `COc1cccc(C(=O)Nc2cc3c(cc2Br)OCCCO3)c1`, the inhibition is 5.11% (inactive).

Take `CC(C)(C)C(=O)c1cnc(Nc2ccccc2)s1`: the inhibition is -8.48% (inactive).

With `Cn1cccc1C(C#N)c1ccccc1C#N` (stereo unspecified), the inhibition is 2.41% (inactive).

`Cn1cc(CN2CCC(C(O)CCc3ccccc3)CC2)c(-c2ccccc2F)n1` (stereo unspecified): the inhibition was -13.8% (inactive).

Regarding `Cc1nnc(SCC(=O)N2c3ccccc3C(C)(c3ccc(Cl)cc3)CC2(C)C)s1` (stereo unspecified), the inhibition is -17.2% (inactive).

Turning to `CCc1cccc(NC(=O)CCC(=O)O)c1`, the inhibition was -11% (inactive).

As to `C[n+]1ccc(/C=C/c2c[nH]c3ccccc23)cc1`, the inhibition is 35.4% (active).

On to `Cc1c(Cl)cccc1NC(=S)N(Cc1ccccc1)Cc1cccnc1`, for which the inhibition is 1.23% (inactive).

For `COCCNC(=O)NC(=O)COC(=O)C1(c2ccc(Cl)cc2)CC1`, the inhibition is 1.43% (inactive).

On to `O=C(NC1CC1)C1CCCN(C(=O)NC2CCCCC2)C1` (stereo unspecified), for which the inhibition is 5.9% (inactive).

In the case of `O=C1CC(c2ccccc2)=NN1c1ccc([N+](=O)[O-])cc1`, the inhibition was 7.06% (inactive).

Take `O=C1Nc2ccccc2C12Nc1ccccc1S2` (stereo unspecified): the inhibition was -1.86% (inactive).

Regarding `Cc1cc(C)c2c(n1)sc1c(=O)n(-c3ccccc3)c(=O)[nH]c12`, the inhibition was 13.9% (inactive).

For `Cc1nc2ccccc2n1CC(=O)N/N=C/c1cccs1`, the inhibition is -1.34% (inactive).

For `Cc1ccnc2nc(C(=O)OCC(=O)N(CC(C)C)CC(C)C)nn12`, the inhibition was -2.14% (inactive).

In the case of `Cc1ccc(OCc2nnc(SC3CCc4ccccc4C3=O)n2C)cc1` (stereo unspecified), the inhibition was -13.3% (inactive).

As to `O=C1c2cccc3c([N+](=O)[O-])ccc(c23)C(=O)N1CC1CCCO1` (stereo unspecified), the inhibition is 84.1% (active).

Regarding `CCCCN(CC)C(=O)c1ccc2c(c1)OCO2`, the inhibition is -2.02% (inactive).

Take `COc1cc(C(=S)NCc2ccccc2)cc(Br)c1O`: the inhibition is -2.71% (inactive).

For `CCN(CC)c1ccc2c(Nc3ccccc3)c(C=O)c(=O)oc2c1`, the inhibition is 6.79% (inactive).

`CC(Sc1nc2c([nH]c3ccccc32)c(=O)n1C)c1ccccc1` (stereo unspecified): the inhibition was 8.9% (inactive).

As to `O=C(Cc1csc(Nc2nc(=S)[nH]c3ccccc23)n1)NCCCN1CCN(c2cccc(Cl)c2)CC1`, the inhibition is -1.51% (inactive).

For `O=C1NC(=O)C2C1C(c1ccc([N+](=O)[O-])cc1)=NN2Cc1ccccc1` (stereo unspecified), the inhibition was 44.1% (active).

Regarding `Cc1ccc(Nc2c(F)c(F)c(F)c(F)c2C(=O)O)c(C)c1`, the inhibition is -9.32% (inactive).

Take `C/C=C/c1ccc(OCCOc2ccc(C=O)cc2OC)c(OC)c1`: the inhibition was -6.21% (inactive).

Consider `CN(C)CCCN1C(=O)CSC1c1ccc([N+](=O)[O-])cc1` (stereo unspecified), for which the inhibition is 2.09% (inactive).

On to `C=CCN1C(=O)C(O)(CC(=O)c2ccccn2)c2ccccc21` (stereo unspecified), for which the inhibition was 0.55% (inactive).

As to `CCCNC(=S)N1CCCC(c2nc3ccccc3[nH]2)C1` (stereo unspecified), the inhibition was -4.57% (inactive).

As for `CC(=O)Nc1ccc(NC(=O)COc2ccc(S(=O)(=O)NC(C)c3ccccc3)cc2)cc1` (stereo unspecified), the inhibition is -6.49% (inactive).

In the case of `CCOc1cccc(/C=C/c2ccc3ccccc3n2)c1OC(C)=O`, the inhibition was 8.04% (inactive).

`C=CCN(CC=C)CCOc1ccccc1[N+](=O)[O-]`: the inhibition was 9.15% (inactive).

As for `COc1cccc(OC)c1C(=O)NC(=S)Nc1ccc(N2CCOCC2)c(Cl)c1`, the inhibition is -0.95% (inactive).

For `CCNC(=O)N1c2ccccc2Sc2ccccc21`, the inhibition was 7.55% (inactive).

`CC(C)(C)NC(=O)NC(=O)COC(=O)Cc1ccc(Cl)cc1Cl`: the inhibition is 16.8% (inactive).

Consider `CC1CCN(c2ccc([N+](=O)[O-])cc2C(N)=O)CC1`, for which the inhibition was 12.4% (inactive).

Regarding `CC1CCN(C(=S)c2cccc(O)c2)CC1`, the inhibition was -6.27% (inactive).

As for `CC(=O)Nc1ccc(C(=O)CSc2nc3ccc(C)cc3[nH]2)cc1`, the inhibition was 5.15% (inactive).

Regarding `CC(C)c1csc(CN2CCC(CO)(Cc3ccccc3)CC2)n1`, the inhibition was -3.76% (inactive).

With `Cc1cc(C)n(CCNCc2c(C(=O)N3C[C@@H](C)O[C@@H](C)C3)nc3ccc(Cl)cn23)n1`, the inhibition was -4.55% (inactive).

As to `COc1cc(OC)c(C(=O)Nc2ccccc2-c2ccccc2)cc1OC`, the inhibition was -14% (inactive).

Regarding `CCN(CC)c1ccc2cc(C(=O)O)c(=O)oc2c1`, the inhibition is 2.27% (inactive).

For `Nc1nc(SCC(=O)NCCN2CCOCC2)nc2sc3c(c12)CCC3`, the inhibition is 4.71% (inactive).

With `COc1ccc(Cc2nnc(N/N=C/c3ccccc3O)[nH]c2=O)cc1OC`, the inhibition is -8.91% (inactive).

For the molecule `CCOc1ccc(-c2n[nH]c(=S)n2/N=C/c2cc3c(cc2[N+](=O)[O-])OCO3)cc1`, the inhibition was -2.5% (inactive).

As for `Cn1nnnc1-c1cc(Cl)cc(Cl)c1`, the inhibition is -10.5% (inactive).

With `O=C(Nc1ccccc1)O/N=C1\CCCCC1c1ccc([N+](=O)[O-])cc1[N+](=O)[O-]` (stereo unspecified), the inhibition was 5.14% (inactive).

With `O=C(/C=C/c1ccc(F)cc1)NCCNC(=O)/C=C/c1ccc(F)cc1`, the inhibition was -2.71% (inactive).

For the molecule `COc1ccc(C2OCC3(CO2)SC(=O)NC3=O)cc1OC` (stereo unspecified), the inhibition is 6.58% (inactive).

In the case of `CNc1nc(Nc2ccc(C)c(Cl)c2)nc(N)c1[N+](=O)[O-]`, the inhibition is -5.76% (inactive).

Consider `Nc1cc(C(F)(F)F)ccc1N1CCOCC1`, for which the inhibition is 2.5% (inactive).

For `O=C(NNC(=S)Nc1ccccc1)c1cccc(S(=O)(=O)N2CCOCC2)c1`, the inhibition is -2.25% (inactive).

`O=C(Nc1ccccc1Cl)/C(Cl)=C(\Cl)S(=O)c1ccccc1` (stereo unspecified): the inhibition is 27% (active).

For `O=C(NCC1CCCO1)C1CCN(C2CCN(C(=O)C3CCCCC3)CC2)CC1` (stereo unspecified), the inhibition was -1.44% (inactive).

On to `Fc1cccc2ncnc(OCc3ccccc3)c12`, for which the inhibition is -8.75% (inactive).

`Cc1cccc(COc2ccccc2/C=N/Nc2ccc([N+](=O)[O-])cc2)c1`: the inhibition was 28.7% (active).

Regarding `Cc1nc(N=C(N)N)nc2c(C)cccc12`, the inhibition is -6.85% (inactive).

As to `O=C(c1ccc(F)cc1)c1cn(Cc2ccc(F)cc2)c2cc3c(cc2c1=O)OCCO3`, the inhibition was -6.89% (inactive).

Take `Cc1cc(C)c[n+](-c2nc3ccccc3nc2[N-]S(=O)(=O)c2cccs2)c1`: the inhibition is -9.34% (inactive).

For `O=C(CCCOc1ccccc1)NCc1ccco1`, the inhibition was 9.17% (inactive).

As to `CC(=O)C1C(c2ccc(Cl)cc2)c2c(n[nH]c2C)CC1(C)O` (stereo unspecified), the inhibition is -3.07% (inactive).

With `Cc1cccc(C)c1NC(=O)C1CCCN1C(=O)OC(C)(C)C` (stereo unspecified), the inhibition was -1.58% (inactive).

For the molecule `CC(C)CCN1C(=O)c2ccc(C(=O)Nc3cccc(S(N)(=O)=O)c3)cc2C1=O`, the inhibition is 1.58% (inactive).

Take `CCCCCCn1c(CN2CCCCC2)nc2c1c(=O)n(C)c(=O)n2C`: the inhibition was 3.83% (inactive).

The record behind these values is PubChem BioAssay AID861 (The Scripps Research Institute Molecular Screening Center, 2007).
